Laboratory results reported in paper PMC9911399, “Two distinct binding modes provide the RNA-binding protein RbFox with extraordinary sequence specificity”.
Positions count from the first letter of the chain named. Whole data set: some 16,000 sequences, median “ka relative to ugcaugu” near 0.096, cut for the highest 2% near 0.35. Only a selection was taken, and the highest values are over-represented in it overall.

T1: RBFOX1 RRM RbFoxmut (Fox-RRM*) (Homo sapiens, UniProt Q9NWB1 109-208, R118D;E147R;N151S;E152T)
T1 sequence: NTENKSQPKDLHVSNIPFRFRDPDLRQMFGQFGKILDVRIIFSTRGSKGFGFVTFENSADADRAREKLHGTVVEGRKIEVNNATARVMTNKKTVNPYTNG

B1: UAACUCA (DNA:RNA)
RNA: GGGAGACCGGAAUUCAGAUUGUCCUAACUCAUUAAAUCCCGUCGUAGCCACCA
DNA 1: CAATCTGAATTCCGGTCTCCC
DNA 2: TGGTGGCTACGACGGGATT
B2: CCUCUGC (DNA:RNA)
RNA: B1 RNA with U25C, A26C, A27U, C30G, A31C
DNA 1: CAATCTGAATTCCGGTCTCCC
DNA 2: TGGTGGCTACGACGGGATT
B3: GACAUAA (DNA:RNA)
RNA: B1 RNA with U25G, A27C, C28A, C30A
DNA 1: CAATCTGAATTCCGGTCTCCC
DNA 2: TGGTGGCTACGACGGGATT
B4: GCAUAAA (DNA:RNA)
RNA: B1 RNA with U25G, A26C, C28U, U29A, C30A
DNA 1: CAATCTGAATTCCGGTCTCCC
DNA 2: TGGTGGCTACGACGGGATT
B5: GCAUAAU (DNA:RNA)
RNA: B1 RNA with U25G, A26C, C28U, U29A, C30A, A31U
DNA 1: CAATCTGAATTCCGGTCTCCC
DNA 2: TGGTGGCTACGACGGGATT
B6: GCAUGAA (DNA:RNA)
RNA: B1 RNA with U25G, A26C, C28U, U29G, C30A
DNA 1: CAATCTGAATTCCGGTCTCCC
DNA 2: TGGTGGCTACGACGGGATT
B7: GCAUUUU (DNA:RNA)
RNA: B1 RNA with U25G, A26C, C28U, C30U, A31U
DNA 1: CAATCTGAATTCCGGTCTCCC
DNA 2: TGGTGGCTACGACGGGATT
B8: GCAUAGA (DNA:RNA)
RNA: B1 RNA with U25G, A26C, C28U, U29A, C30G
DNA 1: CAATCTGAATTCCGGTCTCCC
DNA 2: TGGTGGCTACGACGGGATT
B9: GCAUGAU (DNA:RNA)
RNA: B1 RNA with U25G, A26C, C28U, U29G, C30A, A31U
DNA 1: CAATCTGAATTCCGGTCTCCC
DNA 2: TGGTGGCTACGACGGGATT
B10: CGCCCUU (DNA:RNA)
RNA: B1 RNA with U25C, A26G, A27C, U29C, C30U, A31U
DNA 1: CAATCTGAATTCCGGTCTCCC
DNA 2: TGGTGGCTACGACGGGATT
B11: UCGUUAU (DNA:RNA)
RNA: B1 RNA with A26C, A27G, C28U, C30A, A31U
DNA 1: CAATCTGAATTCCGGTCTCCC
DNA 2: TGGTGGCTACGACGGGATT
B12: UGUGUGG (DNA:RNA)
RNA: B1 RNA with A26G, A27U, C28G, C30G, A31G
DNA 1: CAATCTGAATTCCGGTCTCCC
DNA 2: TGGTGGCTACGACGGGATT
B13: UGUAUGA (DNA:RNA)
RNA: B1 RNA with A26G, A27U, C28A, C30G
DNA 1: CAATCTGAATTCCGGTCTCCC
DNA 2: TGGTGGCTACGACGGGATT
B14: CGUAAUG (DNA:RNA)
RNA: GGGAGACCGGAAUUCAGAUUGUCCCGUAAUGUUAAAUCCCGUCGUAGCCACCA
DNA 1: CAATCTGAATTCCGGTCTCCC
DNA 2: TGGTGGCTACGACGGGATT
B15: UGUCGUA (DNA:RNA)
RNA: B14 RNA with C25U, A28C, A29G, G31A
DNA 1: CAATCTGAATTCCGGTCTCCC
DNA 2: TGGTGGCTACGACGGGATT
B16: UGUAUGG (DNA:RNA)
RNA: B14 RNA with C25U, A29U, U30G
DNA 1: CAATCTGAATTCCGGTCTCCC
DNA 2: TGGTGGCTACGACGGGATT
B17: UGUAUUC (DNA:RNA)
RNA: B14 RNA with C25U, A29U, G31C
DNA 1: CAATCTGAATTCCGGTCTCCC
DNA 2: TGGTGGCTACGACGGGATT
B18: UGUAAUG (DNA:RNA)
RNA: B14 RNA with C25U
DNA 1: CAATCTGAATTCCGGTCTCCC
DNA 2: TGGTGGCTACGACGGGATT
B19: UGUUAAA (DNA:RNA)
RNA: B14 RNA with C25U, A28U, U30A, G31A
DNA 1: CAATCTGAATTCCGGTCTCCC
DNA 2: TGGTGGCTACGACGGGATT
B20: UGUAGGC (DNA:RNA)
RNA: B14 RNA with C25U, A29G, U30G, G31C
DNA 1: CAATCTGAATTCCGGTCTCCC
DNA 2: TGGTGGCTACGACGGGATT
B21: UGUAUGC (DNA:RNA)
RNA: B14 RNA with C25U, A29U, U30G, G31C
DNA 1: CAATCTGAATTCCGGTCTCCC
DNA 2: TGGTGGCTACGACGGGATT
B22: UGUAGGG (DNA:RNA)
RNA: B14 RNA with C25U, A29G, U30G
DNA 1: CAATCTGAATTCCGGTCTCCC
DNA 2: TGGTGGCTACGACGGGATT
B23: UGUAAUC (DNA:RNA)
RNA: B14 RNA with C25U, G31C
DNA 1: CAATCTGAATTCCGGTCTCCC
DNA 2: TGGTGGCTACGACGGGATT
B24: UGCUAAU (DNA:RNA)
RNA: B14 RNA with C25U, U27C, A28U, U30A, G31U
DNA 1: CAATCTGAATTCCGGTCTCCC
DNA 2: TGGTGGCTACGACGGGATT
B25: AGCGUUA (DNA:RNA)
RNA: B14 RNA with C25A, U27C, A28G, A29U, G31A
DNA 1: CAATCTGAATTCCGGTCTCCC
DNA 2: TGGTGGCTACGACGGGATT
B26: GUGCUCG (DNA:RNA)
RNA: B1 RNA with U25G, A26U, A27G, A31G
DNA 1: CAATCTGAATTCCGGTCTCCC
DNA 2: TGGTGGCTACGACGGGATT
B27: CUUACCA (DNA:RNA)
RNA: B14 RNA with G26U, A29C, U30C, G31A
DNA 1: CAATCTGAATTCCGGTCTCCC
DNA 2: TGGTGGCTACGACGGGATT
B28: GAGUGUA (DNA:RNA)
RNA: B1 RNA with U25G, A27G, C28U, U29G, C30U
DNA 1: CAATCTGAATTCCGGTCTCCC
DNA 2: TGGTGGCTACGACGGGATT
B29: CAGCCAU (DNA:RNA)
RNA: B1 RNA with U25C, A27G, U29C, C30A, A31U
DNA 1: CAATCTGAATTCCGGTCTCCC
DNA 2: TGGTGGCTACGACGGGATT
B30: UGUAUCG (DNA:RNA)
RNA: B14 RNA with C25U, A29U, U30C
DNA 1: CAATCTGAATTCCGGTCTCCC
DNA 2: TGGTGGCTACGACGGGATT
B31: UGUCCCG (DNA:RNA)
RNA: B14 RNA with C25U, A28C, A29C, U30C
DNA 1: CAATCTGAATTCCGGTCTCCC
DNA 2: TGGTGGCTACGACGGGATT
B32: UGUUGUA (DNA:RNA)
RNA: B14 RNA with C25U, A28U, A29G, G31A
DNA 1: CAATCTGAATTCCGGTCTCCC
DNA 2: TGGTGGCTACGACGGGATT
B33: UGUAUUA (DNA:RNA)
RNA: B14 RNA with C25U, A29U, G31A
DNA 1: CAATCTGAATTCCGGTCTCCC
DNA 2: TGGTGGCTACGACGGGATT
B34: UGUAUUG (DNA:RNA)
RNA: B14 RNA with C25U, A29U
DNA 1: CAATCTGAATTCCGGTCTCCC
DNA 2: TGGTGGCTACGACGGGATT
B35: UGUAUCC (DNA:RNA)
RNA: B14 RNA with C25U, A29U, U30C, G31C
DNA 1: CAATCTGAATTCCGGTCTCCC
DNA 2: TGGTGGCTACGACGGGATT

target: T1, RBFOX1 RRM RbFoxmut (Fox-RRM*); test: EMSA; HiTS-Eq, 1 nM pool, 10 min; buffer printed only for the single-RNA assays: 10 mM Tris pH 7.5, 150 mM NaCl, 3.4 mM EDTA, 0.001% NP-40, 30 C; conditions: tags: His6 N-terminal (pET28a); label: 5' 32P
In short: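 Purified RbFox RRM (wild type or mutant) was equilibrated for 10 min in 50 µL with 1 nM of a 5′-radiolabelled pool of RNA with 7 randomized nucleotides, its flanks annealed to DNA oligonucleotides, across increasing protein concentrations. Free RNA was separated by 8% native PAGE, excised, reverse-transcribed, PCR-barcoded and sequenced on an Illumina HiSeq 2500. Relative association constants came from read-count changes of each variant against the control reaction, normalised to the cognate motif.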

Binder | binding signal
B1 | 0.1 KA relative to UGCAUGU
B2 | 0.0985 KA relative to UGCAUGU
B3 | 0.115 KA relative to UGCAUGU
B4 | 0.144 KA relative to UGCAUGU
B5 | 0.115 KA relative to UGCAUGU
B6 | 0.798 KA relative to UGCAUGU
B7 | 0.113 KA relative to UGCAUGU
B8 | 0.132 KA relative to UGCAUGU
B9 | 0.551 KA relative to UGCAUGU
B10 | 0.0724 KA relative to UGCAUGU
B11 | 0.11 KA relative to UGCAUGU
B12 | 0.173 KA relative to UGCAUGU
B13 | 0.44 KA relative to UGCAUGU
B14 | 0.157 KA relative to UGCAUGU
B15 | 0.13 KA relative to UGCAUGU
B16 | 0.394 KA relative to UGCAUGU
B17 | 0.207 KA relative to UGCAUGU
B18 | 0.381 KA relative to UGCAUGU

Binder | binding signal
B19 | 0.11 KA relative to UGCAUGU
B20 | 0.115 KA relative to UGCAUGU
B21 | 0.684 KA relative to UGCAUGU
B22 | 0.0751 KA relative to UGCAUGU
B23 | 0.157 KA relative to UGCAUGU
B24 | 0.0977 KA relative to UGCAUGU
B25 | 0.113 KA relative to UGCAUGU
B26 | 0.226 KA relative to UGCAUGU
B27 | 0.0834 KA relative to UGCAUGU
B28 | 0.258 KA relative to UGCAUGU
B29 | 0.0919 KA relative to UGCAUGU
B30 | 0.648 KA relative to UGCAUGU
B31 | 0.096 KA relative to UGCAUGU
B32 | 0.307 KA relative to UGCAUGU
B33 | 0.175 KA relative to UGCAUGU
B34 | 0.691 KA relative to UGCAUGU
B35 | 0.15 KA relative to UGCAUGU
